Out of some 56,000 […] screened, about 4,300 (7.7%) were called active. Rule as the data show it: active = GI50 up to about 1.1 µM and inactive = higher. Only a sample is shown. Results with a measured potency or affinity are listed apart.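 Five compound concentrations were applied to cells in 96-well plates for 48 hours; endpoints were derived by simple linear interpolation of the resulting dose-response curve. Abbreviation: GI50, concentration required for 50% inhibition of growth.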
These substances were tested on OVCAR-3 (assay: NCI tumour cell line growth inhibition, 48 h).

Substance	GI50 [µM]
[Bis(aminomethyl)dimethylsilane]dichloroplatinum (II), CHEMBL2146201	30.5
[Bis(aminomethyl)pentamethylenesilane]dichloropaltinum(II), CHEMBL2146202	6.5
[Bis(aminomethyl)dimethylsilane]tetrachloroplatinum(IV), CHEMBL2146190	7.29
cis-Bis[[(trimethylsilyl)methyl]amino]tetrachloroplatinum(IV), CHEMBL2146191	2.99
[Bis(aminomethyl)pentamethylenesilane]tetrachloropaltinum(IV), CHEMBL2146204	4.56
[Bis(aminomethyl)tetramethylenesilane]dichloropaltinum(II), CHEMBL2146205	32.5
[Bis(aminomethyl)tetramethylenesilane]tetrachloropaltinum(IV), CHEMBL2146189	13.1
CISPLATIN, CHEMBL11359	2.67
[Bis(aminomethyl)diethylsilane]tetrachloroplatinum(IV), CHEMBL2146203	6.11
[Bis(aminomethyl)ethylmethylsilane]tetrachloroplatinum(IV), CHEMBL2146192	4.43
mu-(1,7-nanodiamine-N,N')bis-(cis-aminedichloroplatimum (II)), CHEMBL2146215	29
